A selection: hits, their analogues and other compounds. The true share with any hit is near 27%.
CYP2C9 inhib = blocks human cytochrome P450 2C9 | P11712 | CYP2C9 Supersomes, luciferin-H conversion, luminescence | inhibition, % at 5 µM | hit rate 20% among 96,000 | AID 777;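 active = blocking of liver enzyme CYP2C9 beyond about 50% at 5 µM, limit read from the data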
Target sequence (P11712 whole entry, looked up): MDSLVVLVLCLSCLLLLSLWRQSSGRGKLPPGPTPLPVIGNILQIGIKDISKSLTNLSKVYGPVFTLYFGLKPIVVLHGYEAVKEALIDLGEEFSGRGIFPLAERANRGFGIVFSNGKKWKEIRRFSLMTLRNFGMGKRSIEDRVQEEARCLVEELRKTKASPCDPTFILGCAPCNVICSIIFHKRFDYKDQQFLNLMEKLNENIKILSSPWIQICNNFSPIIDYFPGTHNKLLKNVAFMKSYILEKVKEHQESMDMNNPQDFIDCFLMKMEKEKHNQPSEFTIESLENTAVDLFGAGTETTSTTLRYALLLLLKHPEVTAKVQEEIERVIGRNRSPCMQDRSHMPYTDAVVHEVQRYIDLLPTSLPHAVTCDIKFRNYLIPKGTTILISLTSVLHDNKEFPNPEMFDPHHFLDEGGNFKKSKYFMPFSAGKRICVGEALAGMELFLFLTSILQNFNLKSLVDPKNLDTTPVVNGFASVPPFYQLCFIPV
CYP2C19 inh = inhibitors of human CYP2C19; CYP2C19 Supersomes, luciferin-H EGE luminescence, 30 min; inhibition, % at 5 µM; P33261; hit rate 21% among 96,000;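 active = CYP2C19 inhibition above a set limit at 5 µM in the primary screen, cut at about 50% in these data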;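 also: plate controls were negative control wells for no effect and 2.5 mM tranylcypromine positive control for full effect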
CYP2C19 activ = increases human CYP2C19 enzyme activity; P33261; AID 1025; recombinant CYP2C19, luciferin-H EGE luminescence; active compounds read high; 0 = fully inhibited enzyme, 1 = untreated enzyme; 96,000 tested, under 10 active; activation factor at 5 µM;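 active = activation factor of at least 2 at 5 µM in the primary screen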;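 also: 0 = wells with 2.5 mM tranylcypromine and 1 = vehicle-only wells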
CYP2C9 act = activators of human CYP2C9. AID 1024. activation factor at 5 µM. hit rate 1.4% among 96,000. P11712. recombinant CYP2C9, luciferin-H conversion, luminescence; active compounds read high; factor 1 = untreated enzyme, 0 = blocked;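 active = activation factor of 2 or more for CYP2C9 at a 5 µM dose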;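 also: 0 = sulfaphenazole-blocked wells and 1 = vehicle-only wells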
Cav32 inh = human Cav3.2 channel inhibition, primary screen; AID 449739; B-score at 10 µM; hit rate 4% among 100,000; O95180; Cav3.2-expressing cells, Fluo-4 calcium fluorescence FDSS; active compounds read low;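 active = single-dose well whose peak fluorescence ratio is a statistical outlier from its plate by either plate-standardised score or position-corrected B-score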
* marks the source's active call; other numbers are inactive results.

`COc1ccc(S(=O)(=O)N(CC(=O)NC(C)C)Cc2ccccc2)cc1` gave CYP2C9 inhib 50*, CYP2C19 inh 52*, CYP2C19 activ 0.5, CYP2C9 act 0.5 and Cav32 inh -0.06.
`CC1(C)CC(=O)C=C(NC2CCCCCC2)C1` gave CYP2C9 inhib 5, CYP2C19 inh 2, CYP2C19 activ 1, CYP2C9 act 1 and Cav32 inh 0.031.
`CCN(c1ccccc1)S(=O)(=O)c1ccc(F)c(C(=O)O)c1` gave CYP2C9 inhib -7, CYP2C19 inh -19, CYP2C19 activ 1.2, CYP2C9 act 1.1 and Cav32 inh -0.29.
Screening Cc1ccc(CNC(=O)CSCC(=O)O)cc1 returned CYP2C9 inhib -8, CYP2C19 inh -4, CYP2C19 activ 1, CYP2C9 act 1.1 and Cav32 inh -0.82.
For COC(=O)CNC(=O)CN1c2cccc3cccc(c23)S1(=O)=O the results were CYP2C9 inhib -109, CYP2C19 inh 14, CYP2C19 activ 0.9, CYP2C9 act 2.1* and Cav32 inh 0.17.
CCOC(=O)C1(C(F)(F)F)N=C(C(F)(F)F)Nc2ccccc21 (configuration not stated) was read as CYP2C9 inhib 66*, CYP2C19 inh 54*, CYP2C19 activ 0.5, CYP2C9 act 0.3 and Cav32 inh 0.073.
Screening CCOc1ccccc1Nc1nc2ccccc2[nH]1 returned CYP2C9 inhib 16, CYP2C19 inh 26, CYP2C19 activ 0.7, CYP2C9 act 0.8 and Cav32 inh -0.76.
`Cc1ccc(O)c(NC(=O)c2cccc(S(=O)(=O)N3CCCCC3)c2)c1` gave CYP2C9 inhib 53*, CYP2C19 inh 59*, CYP2C19 activ 0.4 and CYP2C9 act 0.5.
For CNc1ccccc1C(C)(C)c1cc(-c2ccco2)n[nH]1 the results were CYP2C9 inhib 25, CYP2C19 inh 54*, CYP2C19 activ 0.5, CYP2C9 act 0.7 and Cav32 inh -2.4.
`COc1cc(CNC(=O)c2ccc(Cn3nc(C)c(Cl)c3C)o2)cc(OC)c1` gave CYP2C9 inhib -21, CYP2C19 inh 62*, CYP2C19 activ 0.4, CYP2C9 act 1.2 and Cav32 inh -3.6.
Screening CC(C)CNS(=O)(=O)c1cc(C(=O)N2CCOCC2)c(Cl)cc1Cl returned CYP2C9 inhib 24, CYP2C19 inh 15, CYP2C19 activ 0.8, CYP2C9 act 0.8 and Cav32 inh 0.95.
Screening Cc1onc(-c2ccccc2Cl)c1C(=O)Nc1cccc(-c2nc3ncccn3c2C)c1 returned CYP2C9 inhib 52*, CYP2C19 inh 55*, CYP2C19 activ 0.5 and CYP2C9 act 0.5.
Screening Cc1nn(C)c(C(=O)NNC(=S)Nc2ccc(F)cc2)c1[N+](=O)[O-] returned CYP2C9 inhib 52*, CYP2C19 inh 8, CYP2C19 activ 0.9, CYP2C9 act 0.5 and Cav32 inh 0.67.
For COc1ccc(-c2nnc(COc3ccc4ccccc4c3)o2)cc1OC the results were CYP2C9 inhib 35, CYP2C19 inh 47, CYP2C19 activ 0.5, CYP2C9 act 0.6 and Cav32 inh -1.5.
For C=CCNC(=S)NCC=C the results were Cav32 inh 0.011.
Screening CCCc1cc(=O)[nH]c(SCC(=O)Nc2ccc(OC(F)F)cc2)n1 returned CYP2C9 inhib 1, CYP2C19 inh 36, CYP2C19 activ 0.6, CYP2C9 act 1 and Cav32 inh 0.37.
Nc1nonc1C(=O)NCCNC(=O)c1cccs1 was read as CYP2C9 inhib -12, CYP2C19 inh 3, CYP2C19 activ 1, CYP2C9 act 1.1 and Cav32 inh -0.15.
For CC(C)n1cnc2cc(NCc3ccccn3)ccc21 the results were CYP2C9 inhib 18, CYP2C19 inh 2, CYP2C19 activ 1, CYP2C9 act 0.8 and Cav32 inh -0.3.
For COc1cccc2c(=O)n(CC(=O)Nc3cccc(F)c3)ccc12 the results were CYP2C9 inhib 17, CYP2C19 inh 41, CYP2C19 activ 0.6, CYP2C9 act 0.8 and Cav32 inh 0.87.
For c1ccc2c(Cn3nnc4ccccc43)cccc2c1 the results were CYP2C9 inhib -147, CYP2C19 inh 26, CYP2C19 activ 0.7, CYP2C9 act 2.5* and Cav32 inh -1.9.
O=C(CSc1nnc(-c2ccc(Br)cc2)o1)Nc1cccc2ccccc12 was read as CYP2C9 inhib 74*, CYP2C19 inh 70*, CYP2C19 activ 0.3, CYP2C9 act 0.3 and Cav32 inh 0.23.
For NC(=O)c1cnccn1 the results were Cav32 inh -0.31.
Cc1ccc(-c2nc3sc4c(c3c(=O)n2N)CC(C)(C)OC4)cc1 was read as CYP2C9 inhib 10, CYP2C19 inh -16, CYP2C19 activ 1.2, CYP2C9 act 0.9 and Cav32 inh -0.63.
O=C(CSCc1ccccc1)NCc1ccc2c(c1)OCO2 was read as CYP2C9 inhib 91*, CYP2C19 inh 54*, CYP2C19 activ 0.5, CYP2C9 act 0.1 and Cav32 inh 0.38.
For CCOC(=O)CSc1ncc(-c2ccccc2)nn1 the results were CYP2C9 inhib 46, CYP2C19 inh 70*, CYP2C19 activ 0.3, CYP2C9 act 0.5 and Cav32 inh -1.5.
`CC1CCc2c(sc(NC(=O)c3ccc(-c4ccccc4[N+](=O)[O-])o3)c2C#N)C1` (configuration not stated) gave CYP2C9 inhib 91*, CYP2C19 inh 11, CYP2C19 activ 0.9, CYP2C9 act 0.1 and Cav32 inh -0.35.
Nc1nc2c(s1)C(=O)CC(c1ccccc1)C2 (configuration not stated) was read as CYP2C9 inhib 20, CYP2C19 inh 31, CYP2C19 activ 0.7, CYP2C9 act 0.8 and Cav32 inh 1.6.
`CCN1CCN(CCNC(=O)CCCCCn2c(=O)[nH]c3cc(C(=O)OC)ccc3c2=O)CC1` gave CYP2C9 inhib 53*, CYP2C19 inh 17, CYP2C19 activ 0.8, CYP2C9 act 0.5 and Cav32 inh -0.0091.
`CC(=O)Nc1ccc(NC(=O)CN(C)CCC#N)cc1` gave CYP2C9 inhib -36, CYP2C19 inh -17, CYP2C19 activ 1.2, CYP2C9 act 1.4 and Cav32 inh -0.48.
`COc1cc(-c2cn(S(=O)(=O)c3cccc4nsnc34)nc2N)cc(OC)c1OC` gave CYP2C9 inhib 88*, CYP2C19 inh 96*, CYP2C19 activ 0, CYP2C9 act 0.1 and Cav32 inh 0.063.
`Nc1nonc1-c1noc(CCCCCN2C(=O)c3ccccc3C2=O)n1` gave CYP2C9 inhib 13, CYP2C19 inh 6, CYP2C19 activ 0.9, CYP2C9 act 0.9 and Cav32 inh -1.2.
Screening Cc1ccsc1C(=O)Nc1cc(C(C)(C)C)nn1-c1ccccc1 returned CYP2C9 inhib 23, CYP2C19 inh 26, CYP2C19 activ 0.7, CYP2C9 act 0.8 and Cav32 inh 0.55.
`CCOc1ccc(OCC)c(S(=O)(=O)N2CCCCC2C)c1` (configuration not stated) gave CYP2C9 inhib 53*, CYP2C19 inh 89*, CYP2C19 activ 0.1, CYP2C9 act 0.5 and Cav32 inh -2.4.
